Drawing on PubChem BioAssay (EPA / NIEHS), this text covers outcome and AC50 for 39 compounds.

Active and inactive are the calls of the source. Rule for the calls: active = hit-call score of the fitted dose curve at least 0.9, where 1 is the maximum; inactive = score below 0.9.

A short description of the first assay: ATG_ERE_CIS: Attagene CIS-FACTORIAL HepG2 Assay for Estrogen Response Element (ERE) (AID 2282940). Conditions: HepG2 ERE cis-reporter, Attagene RNA transcript; actives raise or lower the signal. Put shortly:
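After 24 h compound treatment, RNA from transfected HepG2 cells was reverse-transcribed, reporter cDNA PCR-amplified, FAM-labelled, HpaI-cut and resolved by capillary electrophoresis. ERE-driven cis reporter transcripts reflect endogenous factors; gain or loss scored against DMSO.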
As to `CCCCCCCCCCBr`, the result was inactive.

For the compound `N#CCCC(Br)(C#N)CBr` (stereo not drawn), the outcome was inactive.

Take `O=C(NC(=O)c1c(F)cccc1F)Nc1cc(Cl)c(Oc2ncc(C(F)(F)F)cc2Cl)c(Cl)c1`: the outcome was inactive.

For `C=C(C)[C@@H]1CC=C(C=O)CC1`, the result was inactive.

As to `Cc1cc(SCc2sc(-c3ccc(C(F)(F)F)c(F)c3)nc2C)ccc1OCC(=O)O`, the call was inactive.

Take `ClCc1ccccc1CCl`: the result was inactive.

As to `N#Cc1ccc(Cl)cc1`, the compound was classed as inactive.

As for `C[N+](C)(C)Cc1ccccc1`, the compound was classed as inactive.

`O=C1C=CC(=O)c2ccccc21`: the outcome was inactive.

For `CC(O)(CS(=O)(=O)c1ccc(F)cc1)C(=O)Nc1ccc(C#N)c(C(F)(F)F)c1` (stereo not drawn), the call was inactive.

As for `CCOC(=O)CC(=O)CCl`, the compound was classed as inactive.

In the case of `O=C(NC(=O)c1c(F)cccc1F)Nc1cc(Cl)c(OC(F)(F)C(F)C(F)(F)F)cc1Cl` (stereo not drawn), the call was inactive.

For the compound `C=CC(=O)NC(C)(C)CC(C)=O`, the result was inactive.

Consider `CC(C)CP(=S)(S)CC(C)C`, for which the result was inactive.

Take `Cc1cc(C(F)(C(F)(F)F)C(F)(F)F)ccc1NC(=O)c1cccc(I)c1C(=O)NC(C)(C)CS(C)(=O)=O`: the call was inactive.

Usually AC50 stands for the concentration giving half of the maximal activity seen. As for `O=S1OC[C@@H]2[C@H](CO1)[C@]1(Cl)C(Cl)=C(Cl)[C@@]2(Cl)C1(Cl)Cl` (stereo partly drawn), the AC50 was 2.77 µM (active).

For the compound `CC1(C)[C@H](/C=C2\CCSC2=O)[C@@H]1C(=O)OCc1coc(Cc2ccccc2)c1`, the outcome was inactive.

In the case of `CNC(=O)CSP(=O)(OC)OC`, the result was inactive.

Turning to `c1csc(-c2ccc(-c3cccs3)s2)c1`, the AC50 was 7.65 µM (active).

As to `C1CCC(C2CCCCC2)CC1`, the compound was called inactive.

On to `NC(=O)c1ccc(N)nc1`, for which the result was inactive.

In the case of `CC(F)(F)CC(F)(F)F`, the call was inactive.

`C=CC(=O)[O][Sn]([CH2]CCC)([CH2]CCC)[CH2]CCC`: the concentration at half-maximal activity (AC50) was 0.0146 µM (active).

Consider `O=S(=O)(C(Cl)(Cl)Cl)C(Cl)(Cl)Cl`, for which the outcome was inactive.

As for `COC(=O)c1cc(Oc2ccc(Cl)cc2Cl)ccc1[N+](=O)[O-]`, the AC50 is 39.1 µM (active).

For the compound `CC(C)(c1ccc(O)c(-c2ccccc2)c1)c1ccc(O)c(-c2ccccc2)c1`, the outcome was inactive.

As to `Clc1cc(C(Cl)(Cl)Cl)cnc1Cl`, the compound was classed as inactive.

On to `CCOC(=O)OC1=C(c2cc(C)ccc2C)C(=O)NC12CCC(OC)CC2` (stereo not drawn), for which the outcome was inactive.

In the case of `CCCSP(=S)(OCC)Oc1ccc(SC)cc1` (stereo not drawn), the AC50 was 7.28 µM (active).

As for `CN(C1CCCCC1)C1CCCCC1`, the compound was classed as inactive.

Regarding `ClCCN1CCOCC1`, the compound was called inactive.

As for `FC(F)OCC(F)(F)C(F)(F)F`, the compound was classed as inactive.

Take `N#Cc1ccccc1N`: the compound was called inactive.

Take `[F][Sn]([c]1ccccc1)([c]1ccccc1)[c]1ccccc1`: the AC50 is 0.0177 µM (active).

On to `C[As+](C)(C)CC(=O)[O-]`, for which the result was inactive.

For `O=C(Nc1ccc(Br)cc1)c1cc(Br)cc(Br)c1O`, the call was inactive.

On to `O=[N+]([O-])c1ccc(Cl)c([N+](=O)[O-])c1`, for which the result was inactive.

Turning to `CC(=Cc1ccccc1)[N+](=O)[O-]`, the outcome was inactive.

Take `CCOc1ccc(N)cc1`: the call was inactive.

The nature of another assay: ATG_Ets_CIS: Attagene CIS-FACTORIAL HepG2 Assay for human Erythroblast Transformation Specific (ETS) (AID 2282941). The note with it: HepG2 ETS cis-reporter transcription, actives raise or lower the signal. Put shortly:
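HepG2 cells transfected with multiple cis-regulated reporter units measuring endogenous ETS-driven transcription, 24 h after dosing. Reporter mRNA quantified by RT-PCR with capillary electrophoresis; bidirectional fit relative to DMSO.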
In the case of `CCCCCCCCCCBr`, the compound was called inactive.

Consider `N#CCCC(Br)(C#N)CBr` (stereo not drawn), for which the outcome was inactive.

In the case of `O=C(NC(=O)c1c(F)cccc1F)Nc1cc(Cl)c(Oc2ncc(C(F)(F)F)cc2Cl)c(Cl)c1`, the compound was called inactive.

As for `C=C(C)[C@@H]1CC=C(C=O)CC1`, the result was inactive.

For the compound `Cc1cc(SCc2sc(-c3ccc(C(F)(F)F)c(F)c3)nc2C)ccc1OCC(=O)O`, the call was inactive.

Turning to `ClCc1ccccc1CCl`, the AC50 was 15.7 µM (active).

For `N#Cc1ccc(Cl)cc1`, the result was inactive.

As for `C[N+](C)(C)Cc1ccccc1`, the result was inactive.

Regarding `O=C1C=CC(=O)c2ccccc21`, the compound was classed as inactive.

As to `CC(O)(CS(=O)(=O)c1ccc(F)cc1)C(=O)Nc1ccc(C#N)c(C(F)(F)F)c1` (stereo not drawn), the compound was classed as inactive.

In the case of `CCOC(=O)CC(=O)CCl`, the AC50 is 26.4 µM (active).

With `O=C(NC(=O)c1c(F)cccc1F)Nc1cc(Cl)c(OC(F)(F)C(F)C(F)(F)F)cc1Cl` (stereo not drawn), the compound was called inactive.

Take `C=CC(=O)NC(C)(C)CC(C)=O`: the call was inactive.

Turning to `CC(C)CP(=S)(S)CC(C)C`, the compound was classed as inactive.

With `Cc1cc(C(F)(C(F)(F)F)C(F)(F)F)ccc1NC(=O)c1cccc(I)c1C(=O)NC(C)(C)CS(C)(=O)=O`, the compound was called inactive.

In the case of `O=S1OC[C@@H]2[C@H](CO1)[C@]1(Cl)C(Cl)=C(Cl)[C@@]2(Cl)C1(Cl)Cl` (stereo partly drawn), the compound was classed as inactive.

With `CC1(C)[C@H](/C=C2\CCSC2=O)[C@@H]1C(=O)OCc1coc(Cc2ccccc2)c1`, the outcome was inactive.

For the compound `CNC(=O)CSP(=O)(OC)OC`, the compound was called inactive.

With `c1csc(-c2ccc(-c3cccs3)s2)c1`, the compound was classed as inactive.

For `C1CCC(C2CCCCC2)CC1`, the call was inactive.

`NC(=O)c1ccc(N)nc1`: the AC50 is 100 µM (active).

On to `CC(F)(F)CC(F)(F)F`, for which the compound was called inactive.

For the compound `C=CC(=O)[O][Sn]([CH2]CCC)([CH2]CCC)[CH2]CCC`, the compound was called inactive.

In the case of `O=S(=O)(C(Cl)(Cl)Cl)C(Cl)(Cl)Cl`, the result was inactive.

As to `COC(=O)c1cc(Oc2ccc(Cl)cc2Cl)ccc1[N+](=O)[O-]`, the call was inactive.

For `CC(C)(c1ccc(O)c(-c2ccccc2)c1)c1ccc(O)c(-c2ccccc2)c1`, the compound was called inactive.

Turning to `Clc1cc(C(Cl)(Cl)Cl)cnc1Cl`, the compound was classed as inactive.

In the case of `CCOC(=O)OC1=C(c2cc(C)ccc2C)C(=O)NC12CCC(OC)CC2` (stereo not drawn), the result was inactive.

As for `CCCSP(=S)(OCC)Oc1ccc(SC)cc1` (stereo not drawn), the call was inactive.

On to `CN(C1CCCCC1)C1CCCCC1`, for which the compound was called inactive.

For the compound `ClCCN1CCOCC1`, the compound was classed as inactive.

Take `FC(F)OCC(F)(F)C(F)(F)F`: the compound was classed as inactive.

On to `N#Cc1ccccc1N`, for which the call was inactive.

In the case of `[F][Sn]([c]1ccccc1)([c]1ccccc1)[c]1ccccc1`, the AC50 is 0.32 µM (active).

Turning to `C[As+](C)(C)CC(=O)[O-]`, the compound was called inactive.

On to `O=C(Nc1ccc(Br)cc1)c1cc(Br)cc(Br)c1O`, for which the AC50 was 4.61 µM (active).

Take `O=[N+]([O-])c1ccc(Cl)c([N+](=O)[O-])c1`: the compound was classed as inactive.

`CC(=Cc1ccccc1)[N+](=O)[O-]`: the call was inactive.

`CCOc1ccc(N)cc1`: the outcome was inactive.
